From PubChem BioAssay AID1851 (National Center for Advancing Translational Sciences (NCATS), 2009)
The campaign covered roughly 16,000 compounds. About 5,800 (36%) were called active. Not shown: some 23% with an inconclusive outcome. This is one part of the list. Values without a mark were called inactive. Calls follow the shape of the dose curve; as a rule, active = well fitted curve in the direction sought with a large enough effect; inconclusive = small, poorly fitted or top-dose-only effect, or effect the other way; inactive = no such curve, though single readings can be large or run the other way.

target: Cytochrome P450 2C19 (Homo sapiens) (UniProt P33261); assay: Cytochrome panel assay with activity outcomes; settings: recombinant CYP, pro-luciferin dealkylation, luminescence, p450-cyp2c19; series mostly up to 57.1 µM; activity, negative = inhibition: at the top concentration
Sequence (P33261 whole entry, looked up): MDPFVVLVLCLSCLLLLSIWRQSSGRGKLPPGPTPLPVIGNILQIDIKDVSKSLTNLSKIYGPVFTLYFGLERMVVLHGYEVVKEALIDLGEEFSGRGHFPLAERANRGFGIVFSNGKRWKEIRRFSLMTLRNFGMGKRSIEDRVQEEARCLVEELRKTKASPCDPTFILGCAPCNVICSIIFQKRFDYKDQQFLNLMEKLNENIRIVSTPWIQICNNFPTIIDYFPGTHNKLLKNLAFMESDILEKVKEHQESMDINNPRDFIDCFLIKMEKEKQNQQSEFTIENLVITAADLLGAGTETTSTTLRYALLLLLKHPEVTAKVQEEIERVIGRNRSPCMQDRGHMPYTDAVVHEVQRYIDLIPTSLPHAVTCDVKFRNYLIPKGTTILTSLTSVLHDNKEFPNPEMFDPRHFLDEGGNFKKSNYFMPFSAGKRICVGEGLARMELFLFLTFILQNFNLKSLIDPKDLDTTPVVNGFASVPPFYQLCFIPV
% is scaled to controls: 0 for no effect and ±100 for the full control effect.

Compound	activity, negative = inhibition	AC50
Cc1nn(Cc2c(F)c(F)c(F)c(F)c2F)c(C)c1NC(=O)c1cccc(COc2ccc(Cl)cc2)c1	–	14.1 µM (active)
COc1cc2c(cc1OC)C(C(=O)Nc1cccc(C)n1)C(c1cccnc1)N(C)C2=O (stereo not given)	–	0.251 µM (active)
O=C(NCCc1ccccn1)c1cc(C(=O)C2CCCCC2)c[nH]1	-14.4%	–
O=C(Nc1ccc2c(c1)nc1n2CCN(C2CCCCC2)C1)NC1CCCCC1	–	14.1 µM (active)
CC(=O)NCCn1c(SCC(=O)NCc2ccco2)nc2ccccc2c1=O	–	1.12 µM (active)
CNc1nc(-c2ccc(N(C)C)cc2)nc2ccccc12	–	25.1 µM (active)
Cc1ccnc(NCn2nnc3ccccc32)c1	–	15.8 µM (active)
COc1ccc(CCN2C(=O)C(Oc3ccccc3C)C2c2ccc3c(c2)OCO3)cc1OC (stereo not given)	–	0.501 µM (active)
Cc1ccc(C)c(S(=O)(=O)N2CCC(c3nc4c(nnn4Cc4ccc(F)cc4)c(=O)[nH]3)CC2)c1	–	4.47 µM (active)
COc1ccc(NC(=O)N2CCC3(CC2)CCN(S(=O)(=O)c2ccccc2)CC3)cc1	-14.2%	–
CC(C)(C)c1nnc(NC(=O)c2cc(-c3ccccc3)nc3ccccc23)s1	–	5.01 µM (active)
O=C(O)CCc1ccc(-c2ccc(Cl)cc2)n1CCC(=O)O	-23.8%	–
Cc1ccc(C)n1CCN1CCN(CC(=O)Nc2cc(C(F)(F)F)ccc2Cl)CC1	–	10 µM (active)
N[C@@H](C(=O)O)c1ccc(O)c(C(=O)O)c1	-11.4%	–
N#Cc1ccc(-c2ccc(F)cc2)nc1Oc1ccc(Cl)c(Cl)c1	–	3.55 µM (active)
O=C(N/N=C/c1ccc([N+](=O)[O-])s1)c1ccccc1Br	–	28.2 µM (active)
CC(=O)N1CCC2(CCCN(c3ncccn3)C2)CC1	-33.5%	–
CN(C)c1ccc(-c2cncnc2NCc2cccnc2)cc1	–	0.0316 µM (active)
CCCS(=O)(=O)N1CCCC(C(=O)N2CCN(C(=O)OCC)CC2)C1 (stereo not given)	23%	–
COc1ccc(S(=O)(=O)NC2(C(F)(F)F)N=C3SCCN3C2=O)cc1 (stereo not given)	–	22.4 µM (active)
CCCCc1nc(SCC(=O)Nc2ncccn2)n[nH]1	-8.74%	–
COn1c(SCc2ccc(C)cc2C)nc2ccccc2c1=O	–	3.55 µM (active)
CC(C)C(=O)Nc1cc2c(cc1C(=O)c1ccccc1)OCCO2	-89.4%	–

Compound	activity, negative = inhibition	AC50
Cc1ccccc1NC(=O)CSc1nc(N2CCCCC2)nc(N2CCCCC2)n1	–	0.355 µM (active)
C=CCOc1c(Br)cc(CNc2ccc(NC(=O)C(C)C)c(OC)c2)cc1OC	–	3.55 µM (active)
COc1cc(NS(C)(=O)=O)ccc1Nc1c2ccccc2nc2ccccc12	-6.07%	–
C[N+](C)(CCCCCC[N+](C)(C)CCCN1C(=O)c2cccc3cccc(c23)C1=O)CCCN1C(=O)c2cccc3cccc(c23)C1=O	-15.3%	–
CC(=O)C[C@H](c1ccc([N+](=O)[O-])cc1)c1c(O)c2ccccc2oc1=O	-43.1% [at 25.6 µM]	–
Cc1ccc(C2/C(=C(/O)c3ccc(Cl)cc3)C(=O)C(=O)N2CC2CCCO2)o1 (stereo not given)	-16.5%	–
Cn1c(SC2CCCCC2=O)nnc1-c1ccncc1 (stereo not given)	–	7.08 µM (active)
Cn1c(C(=O)O)c(CC(=O)NCc2cccnc2)c2ccccc21	4.63%	–
CCNc1ncc2nc(CCc3ccccc3)c(=O)n(C3CC3)c2n1	–	6.31 µM (active)
NNS(=O)(=O)c1cc(C(=O)O)cc(C(=O)O)c1	-25.2% [at 11.4 µM]	–
CCC(CC)C(=O)c1c[nH]c(C(=O)NCCCN2CCOCC2)c1	17.8%	–
Fc1ccc([C@H]2CCNC[C@H]2COc2ccc3c(c2)OCO3)cc1	13.9%	–
O=S(=O)(c1cnccc1N1CCN(CCO)CC1)N1CCCC1	33.1% [at 11.4 µM]	–
COc1ccc(C2C(C(=O)N3CCN(C)CC3)c3ccccc3C(=O)N2C2CCCCC2)cc1 (stereo not given)	2.2%	–
CCOc1ccc(N2C(=O)/C(=C/c3cccs3)N(CC(=O)OC)C2=S)cc1	-17.3%	–
Cc1ccccc1OCC(=O)Nc1ccc(N2CCN(C(=O)C(C)C)CC2)c(Cl)c1	–	8.91 µM (active)
O=c1c(-c2ccc(F)c(F)c2)nc2cncnc2n1Cc1ccccc1Cl	–	6.31 µM (active)
Cn1cccc1C(=O)N1CCC2(CC1)CCN(c1ccc(-c3ccccc3)cc1)CC2	9.67%	–
CC(=O)C=NCC(=O)O	-14.5% [at 11.4 µM]	–
Fc1cccc(F)c1C(Nc1nncs1)Nc1nncs1	7.56% [at 11.4 µM]	–
CC1(C)S[C@@H]2[C@H](NC(=O)[C@H](C(=O)O)c3ccsc3)C(=O)N2[C@H]1C(=O)O	-38.5% [at 25.6 µM]	–
Cc1cccc(C)c1NC(=O)CCN1C(=O)C2C3CCC(C3)C2C1=O (stereo not given)	9.83%	–
